Measured values reported in PubChem BioAssay (NCI).
About 83,000 compounds went through this panel and 20% of them were active in at least one assay; those are over-represented in the sample as a whole.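 Treatment: one concentration, 48 hours, 96-well format. Scoring: percent growth, with anything below 10 considered active.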 The source made the active and inactive calls.

test system: HCC-2998 colon; test: NCI-60 one-dose screen, 48 h (100 = growth as untreated, 0 = no growth, -100 = all killed); conditions: 10 µM unless noted
Protocol: Growth inhibition of the HCC-2998 human tumor cell line is measured as a screen for anti-cancer activity. Cells are grown in 96 well plates and exposed to the test compound for 48 hours. Compounds are tested at a single concentration, which is 10^-5 M for most compounds. The reported endpoint is percent growth (GI% or GIPRCNT), where numbers from 0 - 100% represent growth inhibition, and numbers from -100% - 0 represent cell death. For example, a value of 40 represents 60% growth inhibition. A value of 0 means no net growth occurred over the course of the experiment. A value of -40 indicates 40% of cells at the beginning of the experiment died by the end of the experiment. A value of -100 means all cells are dead at the end of the experiment.
NCI-60 Human Tumor Cell Lines Screen was performed using the standard one-dose NCI protocol, which is described in more detail at https://dtp.cancer.gov/discovery_development/nci-60/default.htm.
Compounds with GIPRCNT values below 10 were considered active. Activity score was based on GIPRCNT using the following formula: […]
Score is 0 for GIPRCNT values of 100 or above, 50 for GIPRCNT values of 0, and 100 for GIPRCNT values of -100.

Compound | growth
COc1ccc(-c2n[nH]nc2-c2csc3ccccc23)cc1OC | 72.1% (inactive)
CCNc1ncnc2c1cnn2C1CCCO1 (stereo not given) | 109% (inactive)
Clc1ccc2c(NCCCCNc3nc(N4CCOCC4)nc4ccccc34)ccnc2c1 | 58.3% (inactive)
CC1=NN(c2nc(-c3ccc(Cl)cc3)c(C#N)c(N3CCOCC3)n2)C(=O)C1 | 98.5% (inactive)
Cc1[nH]c(-c2cc(N)ccc2Cl)c2c1C(=O)CCCC2 | 33.5% (inactive)
COc1cc(C(=O)Oc2ccccc2OC(=O)c2cc(OC)c(OC)c(OC)c2)cc(OC)c1OC | 101% (inactive)
COc1ccc(/C=C(\C#N)C(=O)Nc2cccc(Nc3nc(SC)nc(-c4cccc([N+](=O)[O-])c4)c3C#N)c2)cc1OC | 114% (inactive)
O=c1ccccc(-c2ccc(-c3ccco3)cc2)c1O | 41.1% (inactive)
COC(=O)c1ccc2oc(NC(=O)c3ccc(Nc4ccc([N+](=O)[O-])cc4C)c([N+](=O)[O-])c3)nc2c1 | 101% (inactive)
O=C1/C(=C/c2ccc3c(c2)OCO3)SC(=S)N1CCc1ccc(O)cc1 | 103% (inactive)
O=[N+]([O-])c1ccc(Nc2nc(NCCN3CCOCC3)ncc2[N+](=O)[O-])cc1 | 93.4% (inactive)
O=C1NC(=S)NC(=O)C1CC(=O)n1c(-c2ccccc2)nc2ccccc21 | 104% (inactive)
COc1cc(CNc2oc(-c3ccccc3)c(-c3ccccc3)c2C#N)cc(CN2CCN(C)CC2)c1O | 37.4% (inactive)
O=S(=O)(Nc1ccc(NS(=O)(=O)c2ccccc2)c(Cl)c1)c1ccccc1 | 104% (inactive)
Cc1cc(NS(=O)(=O)c2ccc(-c3cnc(C4CC4)o3)cc2)ccc1Cl | 25.1% (inactive)
O=[N+]([O-])c1cnc(N2CCN(CC3CC3)CC2)nc1N1CCN(CC2CC2)CC1 | 99% (inactive)
COc1cccc(C2=NN3C(C2)c2cc(Br)cc(OC)c2OC32CCN(Cc3ccccc3)CC2)c1 (stereo not given) | 99.2% (inactive)
CCN(CC)c1ccc2c(c1)Oc1nc(N)c(C#N)c(N)c1C2Sc1ccc(SC)cc1 (stereo not given) | -72.2% (active)
CCCCN(CCCC)CCCn1c(-c2ccccc2)ccc1-c1ccccc1 | 59.9% (inactive)
CCN(CC)c1ccc(/C=N\NC(=O)/C=C/C=C/c2ccc3c(c2)OCO3)c(O)c1 | 54% (inactive)

Compound | growth
COc1ccc(C2Nc3c(c(C(C)(C)C)nn3-c3ccccc3)C(=O)CS2)cc1 (stereo not given) | 102% (inactive)
COc1ccc(-c2cc(=O)c3c(OC)c4ccoc4cc3o2)cc1 | 106% (inactive)
CCOC(=O)c1cc(C(=O)c2ccc(O)c(O)c2)n2ccc(-c3ccn4c(C(=O)c5ccc(O)c(O)c5)cc(C(=O)OCC)c4c3)cc12 | 104% (inactive)
Cc1ccc(/C=C2\SC(=S)N(CC(=O)NCCCN3CCOCC3)C2=O)cc1 | 102% (inactive)
N#Cc1c(-c2ccc(Cl)cc2)nc(N/N=C/c2cccc(Br)c2)nc1N1CCOCC1 | 96.1% (inactive)
COc1cc2nc(N3CCCC3)nc(NCc3ccccc3)c2cc1OC | 55.4% (inactive)
CC(=O)Nc1ccc(-n2c(O)c(/C=N/NC(=O)Cc3ccccc3Nc3c(Cl)cccc3Cl)sc2=S)cc1 | 106% (inactive)
O=C1Nc2c(ccc(Cl)c2Cl)/C1=C\c1ccc(C(F)(F)F)cc1 | 92.4% (inactive)
COc1cc2c(cc1-c1c(C)noc1C)ncc1nc(C3CCCCC3)n([C@H](C)COC(F)F)c12 | 43.7% (inactive)
Nc1ccc(-c2cc3c(Nc4ccc(Oc5cccc(C(F)(F)F)c5)c(Cl)c4)ncnc3s2)cc1 | 69% (inactive)
COc1cc(/C=C/C(=O)c2cccnc2Nc2ccc(F)cc2)cc(OC)c1OC | 21.7% (inactive)
COc1cccc(/C=C2\Oc3cc(OCCN4CCCC4)ccc3C2=O)c1 | 82.6% (inactive)
CC[C@@H](C(=O)[C@@H](C)[C@@H](O)[C@H](C)[C@@H]1O[C@@H]([C@@H](CC)C(=O)O)CC[C@@H]1C)[C@H]1OC2(C=C[C@@H](O)[C@]3(CC[C@@](C)([C@H]4CC[C@](O)(CC)[C@H](C)O4)O3)O2)[C@H](C)C[C@@H]1C (stereo not given in full) | 10.7% (inactive)
COc1cc(-c2nn(-c3ccc(C(=O)O)cc3)cc2C(=O)O)ccc1O | 91.3% (inactive)
CN(C)CCN1C(=O)c2cccc3c(N)ccc(c23)C1=O | 48.1% (inactive)
O=C(N=Nc1c(O)[nH]c2ccc(Br)cc12)c1cc(-c2ccccc2)on1 | 103% (inactive)
COC[C@H](C)n1c(C2CCOCC2)nc2cnc3cc(-c4c(C)noc4C)c(OC)cc3c21 | 56.6% (inactive)
O=C(CCN1C(=O)/C(=C/c2ccc(Cl)cc2)SC1=S)NCCCN1CCOCC1 | 105% (inactive)
Cc1nn(-c2ccc(F)cc2)c2ncnc(Nc3ccc(NC(=O)Nc4ccc(Cl)c(C(F)(F)F)c4)cc3)c12 | 22.2% (inactive)
COC(=O)[C@@H]1CCCN1C(=O)[C@@H]1CCCN1C(=O)[C@H](Cc1ccccc1)NC(=S)Nc1cc(C(F)(F)F)cc(C(F)(F)F)c1 | 93.3% (inactive)
